High-throughput results (PubChem BioAssay)
GDH-TPI counter – counter-screen for M. tuberculosis FBA inhibitors: GDH-TPI coupled enzymes. GDH-TPI coupled enzyme counterscreen, NADH absorbance. inhibition, % at 4.8 µM. actives 1.2% (n = 360,000);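 note: 0% = DMSO wells and 100% = wells lacking the enzyme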
MazF activator – MazEF (E. coli) toxin RNase activation | P0AE70 | FAM/BHQ RNA-DNA oligo cleavage fluorescence, 5 h | activation, % at 20 µM | actives 0.32% (n = 350,000) | AID 504720; in the data active = activation above about 50%
Target sequence (P0AE70 whole entry, looked up): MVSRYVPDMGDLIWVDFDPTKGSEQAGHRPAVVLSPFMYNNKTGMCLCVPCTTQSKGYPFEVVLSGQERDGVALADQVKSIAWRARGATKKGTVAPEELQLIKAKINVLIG
Mtb betalactam – beta-lactam sensitization of Mtb H37Rv. M. tuberculosis H37Rv growth with meropenem, percent inhibition. inhibition, % at 25 µM. actives 0.27% (n = 330,000). AID 434955; call rule not given here;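 note: growth measured after seven days incubation then overnight dye step; 0% = bacteria only wells and 100% = bacteria with antibiotic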
CCHF vOTU inh-1 – blocks the CCHF virus ovarian tumor domain protease. CCHFV vOTU protease, Pep-AMC fluorescence. actives 0.55% (n = 370,000). inhibition, % at 11.5 µM; note: 0% = vehicle wells with enzyme and 100% = no enzyme wells
FBA Mtb inh – inhibits M. tuberculosis FBA enzyme. purified M. tuberculosis FBA, fluorescence read-out. P9WQA3. actives 2.3% (n = 360,000). inhibition, % at 1 µM; in the data active = inhibition above about 27%;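 note: 0% = vehicle and 100% = reference inhibitor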
Target sequence (P9WQA3 whole entry, looked up): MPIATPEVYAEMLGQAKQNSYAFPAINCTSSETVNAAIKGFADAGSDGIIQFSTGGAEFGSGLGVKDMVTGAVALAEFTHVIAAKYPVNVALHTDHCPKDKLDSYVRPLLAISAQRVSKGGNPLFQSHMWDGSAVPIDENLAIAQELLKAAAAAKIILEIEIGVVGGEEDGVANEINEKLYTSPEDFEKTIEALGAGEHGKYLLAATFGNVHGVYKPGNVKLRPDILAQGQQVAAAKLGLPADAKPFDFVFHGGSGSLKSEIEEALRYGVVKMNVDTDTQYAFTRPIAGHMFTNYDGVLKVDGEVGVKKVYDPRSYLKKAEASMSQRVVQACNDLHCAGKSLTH
CCHF vOTU inh-2 – CCHFV vOTU protease inhibition, confirmation. shares compounds with CCHF vOTU inh-1. Recombinant CCHFV vOTU, Pep-AMC fluorescence. inhibition, % at 11.5 µM. actives 17% (n = 1,900). AID 686976
Numbers without * were called inactive; . = not tested or not shown; ! = not confirmed by another sample. Most compounds without a hit are left out; they make up all but 4% or so of the library. Cut-off read from the data, not from the text of the source, unless noted: active = inhibition above about 30%; inactive = the rest.

SMILES	GDH-TPI counter	MazF activator	Mtb betalactam	CCHF vOTU inh-1	FBA Mtb inh	CCHF vOTU inh-2
C[n+]1c2ccccc2nc2ccc(NCCO)cc21	11	-35	99	91*	3	81*
COC(=O)c1ccc(-c2nc3cc(Cl)c(N)cc3s2)cc1	-5	-31	-7	43*	6	-5
CC(C)(C)CC(C)(C)NC(=O)CSCC(=O)Nc1ccc2ccccc2c1	4	-6	86	30*	-1	12
O=C(NNc1nc2cc3c(cc2s1)OCCO3)c1ccc(F)cc1	1	13	25	4	2	.
O=C(COC(=O)c1ccccc1SCC(=O)NC1CCS(=O)(=O)C1)NC1CCS(=O)(=O)C1 (stereo not given)	2	2	-11	5	3	.
C=CCOC(=O)N[C@H](c1ccc2ccccc2c1)[C@H](C)/C=C/CC(=O)OC	.	.	.	4	.	.
COc1ccc(OC)c(-c2nnc3n2N=C(c2ccc(OC)c(OC4CCCC4)c2)CS3)c1	32*	2	24	32*	5	23
CCc1ccccc1CNC(=O)C1CCC(CNS(=O)(=O)c2cccc3cccnc23)CC1 (stereo not given)	.	.	.	6	.	.
O=c1[nH]c2cc3ccccc3cc2nc1-c1nnnn1C1CCCC1	.	.	.	30*	.	11
O=C(c1ccc(COc2ccc(Cl)cc2)o1)N1CCN(Cc2ccc3c(c2)OCO3)CC1	5	-9	90	30*	-3	6
Cc1cc2cc(C(c3nnnn3Cc3ccco3)N3CCc4ccccc4C3)c(=O)[nH]c2cc1C (stereo not given)	1	16	91	61*	7	-10
COc1ccc(N[C@@H]2CCN3C(=O)c4ccccc4[C@@H]3C[C@H]2O)cc1	4	11	.	14	-2	.
CCCCNC(=O)NS(=O)(=O)c1ccc(NC(=O)CCC(=O)c2cccs2)cc1	1	3	11	-2	1	.
CCOC(=O)[C@@]12CN(C(=O)OC(C)(C)C)CC=C1N(Cc1ccc(OC)cc1)C(=O)[C@H]2CC(=O)NCCc1ccccc1OC	.	.	.	13	.	.
CCOc1ccc2c(c1)C(C)=CC(C)(C)N2	1	11	4	40*	6	-105
Cc1ccc(Cn2c(=N)c(C#N)cc3c(=O)n4cccc(C)c4nc32)cc1	.	.	-4	.	.	.
CCOC(=O)CSc1nc2c(sc(=S)n2-c2ccc(CC)cc2)c(=O)[nH]1	33*	-6	3	35*	3	23
O=C(CSc1ccc(Br)c2cccc(Cl)c12)Nc1ccc(S(=O)(=O)Nc2nccs2)cc1	9	-6	0	36*	-1	13
C=CCC[C@H](Cc1ccc(F)cc1)C(=O)OC[C@@H](Cc1c[nH]c2ccccc12)NC(=O)[C@@H](CC=C)CC(=O)N(CCO)Cc1ccccc1	13	-4	3	32*	0	8
Cc1ccc2c(c1)C(=O)C(=O)N2c1ccc(C(F)(F)F)cc1	-11	-4	-3	30*	2	-9
O=C(NCc1ccc(N2CCCC2=O)cc1)c1cc(COc2c(F)cccc2F)on1	1	-3	-3	38*	1	-18
Nc1nc(SCc2ccc(F)cc2)ns1	-5	6	27	7	5	.
OCC1OC(C(N=Nc2ccccc2)=NNc2ccccc2)C(O)C1O (stereo not given)	.	.	.	31*	.	-16
CCC(C)N(C(=O)CNc1nnnn1-c1ccccc1)C(C)CC (stereo not given)	.	.	.	0	.	.
O=c1/c(=C/c2ccccn2)sc2n1CN(c1ccccc1)CN=2	24	3	12	6	-1	.
SMILES	GDH-TPI counter	MazF activator	Mtb betalactam	CCHF vOTU inh-1	FBA Mtb inh	CCHF vOTU inh-2
COc1cc(/C=N/NC(=O)[C@H](Cc2c[nH]c3ccccc23)NC(=O)OCC(C)C)cc([N+](=O)[O-])c1O	25	8	12	36*	-15	0
C/C(=N\NC(=O)c1cc(O)ccc1O)c1cccc(NC(=O)c2cccc(Cl)c2)c1	2	-4	-9	32*	1	-3
CCCCCCCCN1C(=O)[C@H](CC(=O)N2CCN(C(=O)c3ccco3)CC2)C[C@@]2(C(=O)OC)CC(C)(C)CC=C12	.	.	.	32*	.	11
N#CCCN(CCC#N)C(=O)c1ccc(Cl)cc1	7	2	1	36*	2	-12
COCC(=O)N1CC[C@H]2[C@@H]1c1cc(-c3cccc(OC)c3)ccc1N(C)[C@H]2CO	.	.	.	3	.	.
CC(=O)N1CCN(c2ncnc3ccccc23)CC1	29	12	-5	16	-3	.
O=C1SCCN1N=Cc1ccc([N+](=O)[O-])o1	22	-4	.	32*	0	-1
CCOC(=O)CSc1nc2cc(C(=O)NCC3CCCO3)ccc2c(=O)n1Cc1ccco1 (stereo not given)	-1	-6	-3	12	0	.
COc1ccccc1/C=N/NC(=O)c1ccc(NC(=O)c2cccc([N+](=O)[O-])c2)cc1	.	.	5	.	.	.
CCCOc1ccccc1OCC(=O)Nc1cc(Cl)ccc1-n1cncn1	9	-8	-12	32*	5	-16
C=CCN1[C@H](CC(C)C)COc2cc(N3CCCC3)ccc2S1(=O)=O	.	.	.	9	.	.
C#CCOCCOCCOCCNc1nc(N2CCN(C(=O)[C@H]([C@@H](C)CC)n3cc([C@@H](N)CO)nn3)CC2)nc(N2CCN(C(=O)[C@H]([C@@H](C)CC)n3cc([C@@H](N)Cc4ccc(O)cc4)nn3)CC2)n1	10	9	-5	.	-1	.
CCn1cc(/C=C(\NC(=O)c2ccc(OC)c(OC)c2)C(=O)N2CCN(C)CC2)c2ccccc21	27	9	-8	0	-2	.
CN=C1c2cc3cc(OC)ccc3n2CCN1Cc1ccccc1	14	12	.	37*	1	-9
O=c1[nH]n2c(=O)c3c([nH]c2c1N=Nc1cccc(C(F)(F)F)c1)CCCC3	10	-3	74	44*	-17	13
CCN(CC)C(=O)c1ccc2nc3ccccc3nc2c1	11	7	10	-3	-2	.
CC(C)C1NC2(C(=O)c3ccccc3C2=O)C2C(=O)N(c3ccc(F)cc3)C(=O)C12 (stereo not given)	-7	7	2	52*	-2	-22
CCCCCC(=O)N1C[C@H](n2cc(COC(=O)c3ccccc3)nn2)[C@@H](O)C[C@@H]1c1ccc(C)cc1	5	-5	.	35*	-1	4
CCCCN1CN2Cc3ccccc3C2CS1(=O)=O (stereo not given)	.	.	.	-1	.	.
CC(=O)c1ccc(NC(=S)Nc2cccc3cnccc23)cc1	16	2	0	39*	3	81*
COc1ccc2nc(N3C(=O)C(O)=C(C(=O)c4ccco4)C3c3ccc(OC)c(OC)c3)sc2c1 (stereo not given)	10	8	.	34*	-5	2
O=C(NCc1ccco1)c1ccccc1O	-6	4	2	-9	10	.
CC(C)c1ccc(C(c2c(O)c3ccccc3oc2=O)c2c(O)c3ccccc3oc2=O)cc1	2	-6	.	37*	-3	-7
